Compound activity deposited in PubChem by Broad Institute.
EWS-Fli inh: EWS/Fli-driven NR0B1 reporter inhibitors, primary screen, A673 cells, NR0B1 luciferase, luminescence, MLPCN library. viability-normalised. inhibition, % at 12.6 µM. hit rate 0.67% among 350,000. AID 651661, 2012;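 active = mean inhibition of at least 50% after viability correction, with every replicate also passing that limit; inconclusive = mean reaches 50% but only one of two replicates passes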;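 note: firefly luciferase signal divided by Alamar Blue viability fluorescence both relative to DMSO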
PAX8 inh HTS: inhibitors of PAX8-driven TPO luciferase reporter, primary screen, RMG-I cells, single concentration; hit rate 1.2% among 360,000; inhibition, % at 12.6 µM; SteadyGlo, 24 h;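 active = mean replicate inhibition at least 60% with every replicate also reaching 60%; inconclusive = only one of the two criteria is met; inactive = mean below 60% and not all replicates reaching 60%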;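 note: luciferase light reporting Pax8 driven TPO promoter activity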
EBV LMP1 NFkB: EBV LMP1-driven NF-kappaB luciferase reporter inhibitors, primary screen, cell-based, luminescence, single point; LMP1-induced NF-kappaB luciferase reporter cells; inhibition, % at 12.5 µM; hit rate 0.69% among 350,000; AID 504558, 2011; in the data active = inhibition above about 41%; inconclusive = no clear call, values can overlap the other calls
Shn3 3UTR inh: reduction of Shn3 3'UTR firefly luciferase signal, primary screen, Schnurri-3 inhibitor project, cell-based, Clone20 osteoblasts, set 2; Clone20 osteoblast Shn3 3'UTR firefly luciferase, 24 h; hit rate 0.52% among 360,000; AID 588674, 2011; inhibition, % at 12.5 µM;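 active = mean inhibition of at least 75% with every replicate also reaching 75%; inconclusive = mean inhibition at least 75% but some replicate below; inactive = mean inhibition below 75%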
TRPM1 prom inh: inhibitors of MITF-dependent TRPM1 promoter reporter, primary screen, cell-based, SK-MEL-5, single point, luciferase. inhibition, % at 12.5 µM. SK-MEL-5 TRPM1 promoter luciferase, 24 h. hit rate 0.83% among 330,000;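 active = mean inhibition across replicates of 60% or more, whatever share of single replicates reaches that level; inconclusive = some that reach 60%, reason not given; inactive = mean inhibition across replicates below 60%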
LGR2 inh: inhibitors of bursicon-induced LGR2 CRE-luciferase signal, primary screen, cell-based, HEK293, CRE-luciferase reporter, bursicon stimulation; Drosophila bursicon receptor LGR2 (rickets); bursicon-stimulated, 4 h; AID 720647, 2013; hit rate 0.35% among 380,000; inhibition, % at 9.99 µM;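 active = drop in luminescence signal, shown as inhibition above about 50% in the replicate tests, limit read from the data, passing the limit was not always enough; inconclusive = probably only some replicates passing the limit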;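 note: agonist challenge used bursicon conditioned medium at about half maximal strength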
DNA binding: DNA binders by acridine orange displacement, dose response, counter-screen for EWS/Fli inhibitor project, biochemical, fluorescence polarization, cherry-pick | shares compounds with EWS-Fli inh | salmon sperm DNA acridine orange fluorescence polarization | AC35, µM (highest dose often 68 µM) | hit rate 2% among 640;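 active = fitted curve reaches a 35% signal fall AC35 below twice the sample's top valid tested dose, actives reach about 48 µM in these data; inactive = the rest, including activity in the rising direction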;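 note: lower polarization ratio signals compound binding to DNA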
Numbers stand for hits; n = inactive; u = inconclusive; x = not tested or not shown; ! = a repeat was not active. A selection: hits, their analogues and other compounds. The true share with any hit is near 2.2%.

SMILES | EWS-Fli inh | PAX8 inh HTS | EBV LMP1 NFkB | Shn3 3UTR inh | TRPM1 prom inh | LGR2 inh | DNA binding
Cc1noc(C)c1NC(=O)N(C)C[C@H]1Oc2c(NS(=O)(=O)c3ccccc3)cccc2C(=O)N([C@@H](C)CO)C[C@@H]1C | n | n | x | x | x | n | x
O=C1Nc2ccccc2C1=Nc1ccc(Br)cc1 | 55 | n | n | n | n | n | n
COc1ccc(CN(C)C[C@@H]2Oc3ccc(NC(=O)CCCCCC(=O)Nc4ccccc4N)cc3CC(=O)N([C@H](C)CO)C[C@@H]2C)cc1 | n | n | x | x | x | n | x
COc1cc(/C=N/NS(=O)(=O)c2ccc(C)cc2)ccc1OCc1cccc(C(=O)O)c1 | 79 | 91 | 73 | n | 78 | 80 | n
COc1cccc(-c2cc(NC=O)c3ncc(-c4ccc(C(C)=O)cc4)n3c2)c1 | 51.8 | n | x | n | x | n | n
O=C(C[C@H]1C[C@H]2c3cc(NS(=O)(=O)c4ccc(F)cc4)ccc3O[C@H]2[C@H](CO)O1)NCc1ccc(Oc2ccccc2)cc1 | 54 | 99 | x | x | x | n | n
CN(C)c1ccc(N=Nc2nc3ccccc3n2C)cc1 | 86 | 90 | 57 | x | u | 103 | n
O=C(CN1CCOCC1)NCC[C@@H]1CC[C@@H](NC(=O)c2ccc3c(c2)OCO3)[C@@H](CO)O1 | n | n | x | x | x | n | x
O=C(/C=C/c1ccc(Cl)cc1Cl)N(Cc1ccc(Cl)cc1)C1CCS(=O)(=O)C1 (stereo unspecified) | 70 | n | n | n | n | n | n
N#CC1C=Cc2c(ccc3ccccc23)N1C(=O)c1ccccc1 (stereo unspecified) | 65.7 | n | n | n | 65.2 | n | n
CCCOc1cccc(-c2cc(C(=O)N/N=C/c3cccnc3)c3ccccc3n2)c1 | x | n | x | n | n | n | x
Cc1nn(C)cc1CN(C)Cc1ccc(OCC(O)CN2CCCCC2)cc1 (stereo unspecified) | n | n | n | n | n | n | x
CC(C)(C)c1ccc(Oc2ccc(NC(=O)C3CC=CCC3C(=O)O)cc2)cc1 (stereo unspecified) | 69.7 | n | n | n | n | n | n
CN(C)CCCN(C(=O)c1cc(Cl)sc1Cl)c1nc2cc3c(cc2s1)OCO3 | x | n | n | n | n | n | x
C[C@H]1CN([C@@H](C)CO)C(=O)c2cc(NS(=O)(=O)c3ccc(Cl)cc3)ccc2O[C@H]1CN(C)Cc1ccc(Cl)c(Cl)c1 | 60.6 | 80.6 | x | x | x | n | n
COc1ccc(Cl)cc1S(=O)(=O)Nc1ccc2c(c1)n(C)c(=O)n2C | 54 | n | n | n | n | n | n
C[C@@H]1CN([C@H](C)CO)C(=O)c2cccc(NC(=O)C3CCOCC3)c2O[C@@H]1CN(C)CC1CCCCC1 | n | n | x | x | x | n | x
C[C@@H]1CN([C@H](C)CO)C(=O)Cc2cc(NC(=O)CCCCCC(=O)Nc3ccccc3N)ccc2O[C@@H]1CN(C)Cc1ccccc1 | n | n | x | x | x | n | x
CCN(CC)C(=O)COc1ccc(/C(C)=N/NC(=O)c2ccccc2-n2cccc2)cc1 | x | n | n | n | n | n | x
COCC(=O)N(C)C[C@@H]1Oc2ncc(-c3ccccc3F)cc2C(=O)N([C@H](C)CO)C[C@@H]1C | n | n | x | x | x | n | x
CN=c1scc(-c2ccccc2F)n1/N=C/c1ccc(O)c(O)c1O | 56.0 | 83.1 | n | 88.4 | 85.6 | 69.5 | n
COC(=O)COc1ccc(-c2nccc(-c3ccccn3)n2)cc1 | 54 | n | n | n | n | n | n
Cc1ccc(C(=O)CN2C(=O)c3ccccc3S2(=O)=O)cc1 | 77 | 71 | 74 | n | 69 | 95 | n
O=C(NCC[C@H]1CC[C@@H](NS(=O)(=O)c2cccc(F)c2)[C@H](CO)O1)C1CCC1 | n | n | x | x | x | n | x
O=C(Nc1ccc2c(c1)OCO2)N1C[C@@H]2N[C@H](C1)C2c1ccc(C=Cc2ccccc2)cc1 (stereo partly specified) | 65! | n | x | x | x | n | n
SMILES | EWS-Fli inh | PAX8 inh HTS | EBV LMP1 NFkB | Shn3 3UTR inh | TRPM1 prom inh | LGR2 inh | DNA binding
C[C@H]1CN([C@@H](C)CO)C(=O)c2cccc(NC(=O)CCCCCC(=O)Nc3ccccc3N)c2O[C@@H]1CN(C)Cc1ccc2c(c1)OCO2 | 57 | x | x | x | x | n | n
Cc1ccc(NC(=O)CCN2CCCCC2)cc1 | 66 | n | n | n | n | n | n
COc1ccc(-c2cn3nc(C)c(C)nc3n2)cc1OC | n | n | n | n | n | n | x
CN1c2ccc(-c3ccc(C#N)cc3)cc2[C@H]2[C@H](CCN2S(=O)(=O)c2cccc(F)c2)[C@@H]1CO | 61.2 | 73.0 | x | x | x | n | n
C[C@@H]1CN([C@@H](C)CO)C(=O)c2cc(NC(=O)Nc3ccc(C(F)(F)F)cc3)ccc2O[C@H]1CN(C)Cc1ccc(Cl)c(Cl)c1 | n | x | x | x | x | n | x
Oc1[nH]c2ccc(Br)cc2c1N=NC(=S)N1CCOCC1 | 57 | 91 | n | 97 | 99 | n | n
COc1ccc(NC(=O)N2CCCCN3[C@H](CO)[C@H](c4ccc(C#CCC(C)C)cc4)[C@H]3C2)cc1 | 73 | n | x | x | x | n | n
O=C1C=C(Nc2ccccc2)C(=O)c2ccccc21 | n | x | n | n | n | n | x
Brc1ccc(CSc2nnc(-c3ccco3)o2)cc1 | 82 | n | n | n | n | n | n
c1ccc2cc(N3CCCCC3)ccc2c1 | n | n | n | n | n | n | x
COc1ccc(NC(=O)N[C@@H]2CC[C@@H](CCn3cc(-c4ccccc4F)nn3)O[C@@H]2CO)cc1 | n | n | x | x | x | n | x
CN(C)c1ccc(C=c2c3ccccc3n3c2c2c([n+]3C)CCCC2)cc1 | 53 | 91 | 42 | 91 | 98 | 32 | 6.5µM
C[C@@H]1CN([C@H](C)CO)C(=O)CCCn2cc(nn2)CO[C@@H]1CN(C)C(=O)c1ccncc1 | n | n | x | x | x | n | x
O=C1c2ccccc2C(=O)c2cc(N3CCCCC3)ccc21 | 83 | n | 45 | n | n | 97 | n
C[C@@H]1CN([C@@H](C)CO)C(=O)c2cc(NC(=O)NC3CCCCC3)ccc2O[C@@H](C)CCCCO[C@H]1CN(C)S(=O)(=O)c1ccc(F)cc1 | n | n | x | x | x | n | x
Cc1ccccc1N=Nc1c(O)n(C)c2ccccc12 | 60 | n | n | n | n | n | n
C[C@H](CO)N1C[C@H](C)[C@@H](CN(C)S(=O)(=O)c2cn(C)cn2)Oc2cc(C#Cc3ccccc3)ccc2S1(=O)=O | n | x | x | x | x | n | x
Cc1ccc(NC(=O)COC(=O)c2ccc3c(c2)OCO3)cc1S(=O)(=O)N1CCCCC1 | 72 | n | n | n | n | n | n
O=C(C[C@H]1C[C@H]2c3cc(NS(=O)(=O)c4ccc(F)cc4)ccc3O[C@H]2[C@@H](CO)O1)NCc1ccc(-c2ccccc2)cc1 | n | n | x | x | x | n | x
